# Assay results from PubChem BioAssay AID434970 (Sanford-Burnham Center for Chemical Genomics, 2010).
# Screen size: about 11,000 compounds; about 310 (2.8%) were called active. No stated cut-off is given here; in the data, active means activity change below about -85%; inactive means the rest. The sample as a whole holds a higher share of actives than the screen did.
# Tested on: intestinal alkaline phosphatase [Mus musculus]
# Assay: activators of mouse IAP, confirmation, biochemical, luminescence, single concentration (AID 434970)
# Conditions: purified mouse IAP, CDP-Star luminescence, 30 min, at 10 µM; activation factor: measured here: IAP activation factor, stronger effect = higher value; activity change, negative = activation: stronger effect = lower value
Structure (SMILES),activation factor,"activity change, negative = activation"
Cc1ccc(NC(=O)CNc2ccc(OC(C)C)cc2)cc1,0.9,10% (inactive)
Cc1cccc(C2=NN(c3ccccc3)[C@H](CO)[C@H]2c2ccc(F)cc2)c1,1.73,-72.7% (inactive)
O=C1c2ccccc2[C@@H]2C[C@@H](O)[C@H](Nc3cccc(Cl)n3)CCN12,1.01,-0.85% (inactive)
O=C(NC1CCN(Cc2ccc(Cl)cc2)CC1)c1cn(-c2ccccc2)nc1-c1cccnc1,1.6,-60.3% (inactive)
C#CCOCCOCCOCCNc1nc(N2CCN(C(=O)CCCCCCCCCCNC(=O)[C@H]([C@@H](C)CC)n3cc(CCCCN=C(N)N)nn3)CC2)nc(N2CCN(C(=O)CCCCCCCCCCNC(=O)[C@H](CCCN=C(N)N)n3cc(C[C@@H](C)CC)nn3)CC2)n1,9.52,-852% (active)
COc1ccc(C(=O)Nc2ccccc2C(=O)N/N=C/c2cccc3ccccc23)cc1,1.02,-1.95% (inactive)
CCOC(=O)Cn1cnc([N+](=O)[O-])n1,0.92,8% (inactive)
CCO/C(C)=C1\N=C(c2ccc(Cl)cc2)OC1=O,1.06,-5.85% (inactive)
CC(C)Oc1cccc(C(=O)Nc2ccc(N3CCN(S(C)(=O)=O)CC3)cc2)c1,1.1,-10.2% (inactive)
COc1cccc(C(=O)OCC(=O)Nc2ccccc2N2CCOCC2)c1,0.909,9.1% (inactive)
CCOc1ccccc1N(CC(=O)Nc1ccc(C)cc1)S(C)(=O)=O,0.98,2.05% (inactive)
FC(F)Sc1ccc(NC(=S)NC2CCC(NC(=S)Nc3ccc(SC(F)F)cc3)CC2)cc1 (configuration not stated),2.35,-135% (active)
CCCNC(=O)c1ccccc1NC(=O)CN(c1ccccc1OCC)S(C)(=O)=O,1.15,-15.4% (inactive)
C=C(C)Cn1c(=O)c2c(nc3n2CCN3c2cccc(Cl)c2C)n(C)c1=O,0.924,7.6% (inactive)
C#CCOCCOCCOCCNc1nc(N2CCN(C(=O)CCCCCCCCCCNC(=O)[C@@H](CCSC)n3cc(CCO)nn3)CC2)nc(N2CCN(C(=O)CCCCCCCCCCNC(=O)[C@H](CCSC)n3cc(CCO)nn3)CC2)n1,1.78,-77.9% (inactive)
CCOC(=O)c1ccc(N2CCN(c3ccccc3F)CC2)c(NC(=O)Nc2ccccc2)c1,3.14,-214% (active)
COc1ccc(CN2C3CCCC2CC(NC(=O)Nc2ccccc2C)C3)cc1 (configuration not stated),2.43,-143% (active)
CC(C)NC(=O)N(C)C[C@H]1Oc2ccc(NC(=O)Nc3ccc(C(F)(F)F)cc3)cc2C(=O)N([C@H](C)CO)C[C@@H]1C,1.96,-96.3% (inactive)
O=C(Cn1c(-c2ccccc2Cl)nc2ccccc21)Nc1cccc(Cl)c1,2.51,-151% (active)
FC(F)Sc1ccc(NC(=S)NCC2CCCCC2)cc1,1.45,-44.6% (inactive)
COc1cc2oc(=O)cc(-c3ccc(-c4ccc(F)c(Cl)c4)cc3)c2c(OC)c1OC,0.913,8.7% (inactive)
COC(=O)Nc1ccc2c(c1)OCO2,0.903,9.6% (inactive)
O=C(c1cc(NC(=O)C23CC4CC(CC(C4)C2)C3)cc(NC(=O)C23CC4CC(CC(C4)C2)C3)c1)N1CCCCC1,2.06,-106% (active)
CCOC(=O)C1=CN(Cc2ccc(Br)cc2)S(=O)(=O)NC1C (configuration not stated),0.968,3.25% (inactive)
CCSc1sccc1C1C(C#N)=C(N)N(c2cccnc2)C2=C1C(=O)CCC2 (configuration not stated),0.703,29.8% (inactive)
COc1cc(CNc2ncnc3c2[nH]c2ccc(C)cc23)cc(OC)c1,2.97,-197% (active)

Structure (SMILES),activation factor,"activity change, negative = activation"
C[C@@H]1CN([C@H](C)CO)C(=O)c2cc(NC(=O)Nc3ccc(F)cc3)ccc2O[C@H]1CN(C)C(=O)Nc1ccc(C(F)(F)F)cc1,1.57,-57.4% (inactive)
O=C(CCc1nc2ccccc2c(=O)[nH]1)NC1CCN(Cc2ccccc2)CC1,0.905,9.55% (inactive)
O=C(Cn1nnc(-c2ccc(Cl)cc2)n1)NC1CC2CCC1C2 (configuration not stated),1.15,-15.3% (inactive)
O=C(Nc1cccc(C(F)(F)F)c1)NC1CCN(S(=O)(=O)c2ccc(F)cc2)CC1,1.81,-81.5% (inactive)
CCOC(=O)C1=CN(Cc2ccco2)S(=O)(=O)N(CC)C1c1ccc(C(F)(F)F)cc1 (configuration not stated),0.893,10.7% (inactive)
O=C(CN1CCN(Cc2ccccc2Cl)C1=O)NCc1ccco1,0.935,6.45% (inactive)
Cc1ccc(NC(=O)N2CCC(NC(=O)c3ccccc3C)CC2)cc1,0.993,0.7% (inactive)
CC(=O)Nc1cccc(NC(=O)Nc2ccc(C)c(Cl)c2)c1,1.9,-89.6% (inactive)
Cc1csc(NC(=O)Nc2cccc(Cl)c2)n1,1.11,-11.1% (inactive)
C=CCC1[C@H](C)[C@H]2[C@@H]3CC[C@@H](C3)[C@H]2CN1S(=O)(=O)c1ccc(C)cc1 (some centres not stated),1.12,-11.8% (inactive)
CC(Sc1ccc(Cl)cc1)C(=O)Nc1ccc(S(=O)(=O)N2CCOCC2)cc1 (configuration not stated),1.07,-7.35% (inactive)
CCN(CC)S(=O)(=O)c1ccc(NC(=O)CN(c2cccc(F)c2)S(C)(=O)=O)cc1,0.911,8.85% (inactive)
O=C(Nc1ccc(C(=O)N2CCCCC2)cc1)Nc1cccc(Cl)c1,2.39,-139% (active)
C[C@H](CO)N1C[C@H](C)[C@@H](CN(C)C(=O)Nc2ccccc2)Oc2ccc(NC(=O)Nc3ccc4c(c3)OCO4)cc2C1=O,2.17,-117% (active)
S=C(NCc1ccc(Cl)cc1Cl)NC1CCCCC1,1.93,-93% (active)
N#Cc1nc(-c2ccc(Cl)cc2)oc1NCc1ccco1,0.952,4.8% (inactive)
COc1cc(-c2nnc(COC(=O)CSc3cc(C)c4ccccc4n3)o2)cc(OC)c1OC,0.99,0.95% (inactive)
Cc1ccc(NC(=O)N/C=C/c2ccc(Cl)cc2)cc1,1.09,-9.1% (inactive)
CCOCCCNC(=O)c1ccccc1SCC,1.04,-4% (inactive)
Cc1cc(OCC(=O)Nc2cccc(S(=O)(=O)N3CCCCC3)c2)ccc1Cl,1.81,-81.3% (inactive)
O=C(Nc1ccccc1N1CCN(c2ccccc2)CC1)C12CC3CC(CC(C3)C1)C2,0.927,7.25% (inactive)
Cc1ccc(-c2nnn(CC(=O)N3CCCc4ccccc43)n2)cc1,1.06,-6.35% (inactive)
CCOc1ccc(CN2CCC(n3nccc3NC(=O)CCCc3ccccc3)CC2)cc1,1.83,-83% (inactive)
O=[N+]([O-])c1ccc2n[nH]nc2c1,1.02,-2.4% (inactive)
COc1cccc(-c2sc3cc(OC)c(OC)cc3c2-c2ccc(OCCN3CCCCC3)cc2)c1,1.01,-0.55% (inactive)
